Measured values published in the supplement of paper PMC13380429.
A number with no mark means an inactive call.

system: Vero E6 infected with SARS-CoV-2; assay: SARS-CoV-2 infection rate relative to infected DMSO; higher = more infection, active = 60 or less; details: 24 h

Row | SMILES | SARS-CoV-2 infection rate
1 | [N-]=[N+]=N[C@]1(CO)O[C@@H](n2ccc(N)nc2=O)[C@H](O)[C@@H]1O (10 µM) | 109%
2 | COc1c(C)cnc(Cn2cnc3c(Cl)nc(N)nc32)c1C (10 µM) | 98.5%
3 | CCOc1ccc(Cc2nccc3cc(OCC)c(OCC)cc23)cc1OCC [ethaverine] (10 µM) | 100%
4 | CN(C)CC(=O)Nc1ccc2[nH]c(=O)c3ccccc3c2c1 (10 µM) | 92.5%
5 | CN(C)CC[C@@]1(c2ccc(Cl)cc2)Cc2ccccc2C(=O)O1 (racemic) (10 µM) | 106%
6 | O=C(N/N=C/c1ccc(O)c(O)c1)c1cc2ccccc2cc1O [dynasore] (10 µM) | 108%
7 | Cc1noc(NS(=O)(=O)c2cccc3c(N(C)C)cccc23)c1C (10 µM) | 95.5%
8 | COc1ccc(OC)c([C@@H](O)CNC(=O)CN)c1 [midodrine] (10 µM) | 108%
9 | CCCCC[C@H](O)/C=C/[C@H]1[C@H](O)CC(=O)[C@@H]1CCCCCCC(=O)O [alprostadil] (10 µM) | 90.5%
10 | CC(C)(C)CC(C)(C)c1cc(Cc2cc(C(C)(C)CC(C)(C)C)cc(-n3nc4ccccc4n3)c2O)c(O)c(-n2nc3ccccc3n2)c1 [bisoctrizole] (10 µM) | 114%
11 | CN(C)CC[C@H](CSc1ccccc1)Nc1ccc(S(=O)(=O)NC(=O)c2ccc(N3CCN(Cc4ccccc4-c4ccc(Cl)cc4)CC3)cc2)cc1[N+](=O)[O-] (10 µM) | 108%
12 | CCCC(=O)Nc1cccc(NC(=O)c2ccccc2Br)c1 (10 µM) | 110%
13 | COc1ccc(CC(=O)NC(/N=C(\NC#N)Nc2cccc3ncccc23)C(C)(C)C)cc1OC (stereo not given) (10 µM) | 97%
14 | CN1CCC[C@@H](CC2c3ccccc3Sc3ccccc32)C1 (racemic) [metixene] (0.833333 µM) | 86%
15 | CCCCCCCCCCCCCCCC(=O)C(F)(F)F (10 µM) | 97%
16 | CCC(C)n1ncn(-c2ccc(N3CCN(c4ccc(OCC5COC(Cn6cncn6)(c6ccc(Cl)cc6Cl)O5)cc4)CC3)cc2)c1=O (stereo not given) [itraconazole] (10 µM) | 104%
17 | CC(=O)N[C@@H](CC(C)C)C(=O)O [acetyl-l-leucine] (10 µM) | 94.5%
18 | O=C(NCc1ccc(OC(F)(F)F)cc1)C1c2ccccc2C(=O)N1C1CCOCC1 (stereo not given) (10 µM) | 105%
19 | O=C(O)CCC(=O)OC[C@@H](NC(=O)C(Cl)Cl)[C@H](O)c1ccc([N+](=O)[O-])cc1 [chloramphenicol-sodium-succinate] (10 µM) | 108%
20 | CCS(=O)(=O)N(C)[C@H]1c2cc(C#N)ccc2OC(C)(C)[C@@H]1O [chromanol-293B-(-)-[3R,4S]] (10 µM) | 104%

Row | SMILES | SARS-CoV-2 infection rate
21 | COc1ccsc1CNCC[C@@]1(c2ccccn2)CCOC2(CCCC2)C1 (10 µM) | 103%
22 | COc1cc2nccc(Oc3ccc(NC(=O)NC4CC4)c(Cl)c3)c2cc1C(N)=O [lenvatinib] (10 µM) | 100%
23 | CC[C@H]1[C@@H]2C[C@H]3[C@@H]4N(C)c5ccccc5[C@]45C[C@@H]([C@@H]2[C@H]5O)N3[C@@H]1O [ajmaline] (10 µM) | 106%
24 | Nc1ccc(C(=O)O)cc1 [potassium-p-aminobenzoate] (10 µM) | 108%
25 | C=CC[C@]1(O)CC[C@H]2[C@@H]3CCC4=CCCC[C@@H]4[C@H]3CC[C@@]21C [allylestrenol] (10 µM) | 92.5%
26 | CC(C)=CCC[C@](C)(O)[C@H]1CC[C@]2(C)[C@@H]1[C@H](O)C[C@@H]1[C@@]3(C)CC[C@H](O)C(C)(C)[C@@H]3[C@@H](O)C[C@]12C [hemomex-s] (10 µM) | 104%
27 | COc1ccccc1N1CCN(CCN2C(=O)c3ccccc3C(C)(C)C2=O)CC1 (10 µM) | 100%
28 | CC[C@H](C)[C@@H]([C@@H](CC(=O)N1CCC[C@H]1[C@H](OC)[C@@H](C)C(=O)N[C@@H](Cc1ccccc1)c1nccs1)OC)N(C)C(=O)[C@@H](NC(=O)[C@H](C(C)C)N(C)C)C(C)C [dolastatin-10] (0.833333 µM) | 106%
29 | COc1ccc2c(c1OC)C(=O)O[C@@H]2[C@H]1c2c(cc3c(c2OC)OCO3)CCN1C [noscapine] (10 µM) | 104%
30 | CN1CCC(=C2c3ccccc3CCc3sccc32)CC1 [pizotifen] (10 µM) | 94.5%
31 | Cc1cc(C)c2c(N)c(C(=O)NCc3ccc(Cl)cc3)sc2n1 (10 µM) | 99%
32 | CCOC(=O)N[C@@H]1CC[C@@H]2[C@@H](C1)C[C@H]1C(=O)O[C@H](C)[C@H]1[C@H]2/C=C/c1ccc(-c2cccc(F)c2)cn1 [vorapaxar] (10 µM) | 106%
33 | Oc1ccc2[nH]cc(C3=CCNCC3)c2n1 (10 µM) | 90%
34 | COc1ccc(-c2sc(NC(=O)C(C)(C)C)nc2C)cc1S(=O)(=O)Nc1ccc(O)cc1 [PI4KIII-beta-inhibitor-1] (10 µM) | 66%
35 | CC[N+](CC)(CC)CC(=O)Nc1c(C)cccc1C (10 µM) | 104%
36 | CN1CCC(OC(c2ccccc2)c2ccccc2)CC1 [diphenylpyraline] (10 µM) | 82.5%
37 | COc1ccc2nc3c(c(N)c2c1)CCCC3 [7-methoxytacrine] (10 µM) | 64.5%
38 | CCc1cc(O)c(Oc2ccc(C(N)=O)cc2F)cc1F (10 µM) | 95.5%
39 | CCOC(=O)C1=C(C)NC(C)=C(C(=O)OC)[C@@H]1c1cccc([N+](=O)[O-])c1 (racemic) [nitrendipine] (10 µM) | 112%
40 | CCOc1ccc(/C=C2\NCCc3cc(OCC)c(OCC)cc32)cc1OCC [drotaverine] (10 µM) | 104%
